Test results reported in PubChem BioAssay (EPA / NIEHS).
Active and inactive are the calls of the source. How the source made its calls: active means hit-call score of the fitted dose curve at least 0.9, where 1 is the maximum; inactive means score below 0.9.

Assay: CCTE_Shafer_MEA_acute_spike_number: CCTE's Neural Acute Assay for Total Number of Spikes, Shafer Lab (AID 2284008);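 on AC50: curve fitted for decrease in spike count so AC50 reflects inhibitors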
Method in brief: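 Read-out is the total spike count over 40 min, expressed as percent change from each well's own pre-treatment baseline and fitted in the loss direction against DMSO. Rat cortical neurons were exposed at 0.03-40 uM on DIV 13 or 15.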
With `ClC1=C(Cl)C2(Cl)C3C(Cl)C=CC3C1(Cl)C2(Cl)Cl` (stereo not given) the AC50 was 7.52 µM (active).
With `CCCCOC(=O)c1ccccc1C(=O)OCc1ccccc1` the AC50 was 3.11 µM (active).
With `CCN(CC)N=O` the outcome was “inactive”.

Assay: CCTE_Shafer_MEA_acute_firing_rate_mean: CCTE's Neural Acute Assay for Mean Firing Rate, Shafer Lab (AID 2284009);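 further: analyzed for loss of signal so actives lower firing rate relative to DMSO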
Method in brief: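 Rat primary cortical neurons on 48-well MEA plates, dosed at 0.03-40 uM on DIV 13 or 15; 40 min spontaneous activity recorded at 37 C before and after compound. Spike rate per electrode averaged per well, expressed as percent change from baseline.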
For `ClC1=C(Cl)C2(Cl)C3C(Cl)C=CC3C1(Cl)C2(Cl)Cl` (stereo not given), the AC50 was 7.53 µM (active).
In the case of `CCCCOC(=O)c1ccccc1C(=O)OCc1ccccc1`, the AC50 is reported as 3.11 µM (active).
With `CCN(CC)N=O` the outcome was “inactive”.

Assay: CCTE_Harrill_HTTr_Viability_MCF7: CCTE's 6-hour Cell Viability Assessment for the High-Throughput Transcriptomics (HTTr) Platform, in MCF-7 cells cultured in DMEM + 10% fetal bovine serum, Harrill Lab (AID 2284010)
Method in brief: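 Membrane integrity was scored by high-content imaging of propidium iodide dye exclusion after a 6 h exposure across an eight-point dilution series. Data were fitted bidirectionally relative to DMSO as negative control and baseline.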
With `c1ccc2c(c1)oc1ccccc12` the outcome was “inactive”.
For `CCCCCCCCOC(=O)c1ccc(C(=O)OCCCCCCCC)c(C(=O)OCCCCCCCC)c1`, the outcome was “inactive”.
For `CN(C)[C@@H]1C(=O)C(C(N)=O)=C(O)[C@@]2(O)C(=O)C3=C(O)c4c(O)cccc4[C@@](C)(O)[C@H]3C[C@@H]12`, the outcome was “inactive”.
In the case of `CCC12COCN1COC2`, the outcome is reported as “inactive”.
For `CC(O)CCO` (stereo not given), the outcome was “inactive”.
With `Nc1cc(Cl)cc(C(=O)O)c1Cl` the outcome was “inactive”.
For `CN(C)C(=O)Nc1ccc(Cl)cc1`, the outcome was “inactive”.
With `Clc1ccccc1Cl` the outcome was “inactive”.
For `Oc1ccc2ccc3cccc4ccc1c2c34`, the outcome was “inactive”.
With `Nc1ccc(Cc2ccc(N)cc2)cc1` the outcome was “inactive”.
With `OCCOCCO` the outcome was “inactive”.
For `C=CCc1ccc2c(c1)OCO2`, the outcome was “inactive”.
With `ClC1=C(Cl)C2(Cl)C3C(Cl)C=CC3C1(Cl)C2(Cl)Cl` (stereo not given) the outcome was “inactive”.
In the case of `Cc1ccc([N+](=O)[O-])cc1`, the outcome is reported as “inactive”.
For `[O-][Cl+]O`, the outcome was “inactive”.
With `CCOc1cccc(C2(N3CCN(c4ccccc4)CC3)CCC(C)CC2)c1` (stereo not given) the outcome was “inactive”.
With `CS(=O)(=O)NC(=O)c1cc(Oc2ccc(C(F)(F)F)cc2Cl)ccc1[N+](=O)[O-]` the outcome was “inactive”.
For `c1ccc(C2CO2)cc1` (stereo not given), the outcome was “inactive”.
With `Cc1ccc(N)cc1` the outcome was “inactive”.
With `COC(=O)c1ccccc1N` the outcome was “inactive”.
In the case of `Clc1ccc(Cl)c(Cl)c1`, the outcome is reported as “inactive”.
In the case of `CN(C)c1ccc(C(=O)c2ccc(N(C)C)cc2)cc1`, the outcome is reported as “inactive”.
With `c1ccc2c(c1)-c1cccc3cccc-2c13` the outcome was “inactive”.
For `CCCCCCCCCCCCCN1CC(C)OC(C)C1` (stereo not given), the outcome was “inactive”.
For `CCCCOC(=O)c1ccccc1C(=O)OCc1ccccc1`, the outcome was “inactive”.
In the case of `Brc1ccc(Oc2ccccc2)cc1`, the outcome is reported as “inactive”.
For `CN(C)c1ccccc1`, the outcome was “inactive”.
In the case of `Cc1ccc(N=C=O)cc1N=C=O`, the outcome is reported as “inactive”.
With `CCN(CC)N=O` the outcome was “inactive”.
For `O=C(O)C1C2CCC(O2)C1C(=O)O` (stereo not given), the outcome was “inactive”.
In the case of `Cc1cccc(N)c1N`, the outcome is reported as “inactive”.
With `O=C1CCCO1` the outcome was “inactive”.
With `Nc1ccc(Oc2ccc(N)cc2)cc1` the outcome was “inactive”.
In the case of `CC(C)(C)OOC(C)(C)CCC(C)(C)OOC(C)(C)C`, the outcome is reported as “inactive”.
In the case of `OCCCl`, the outcome is reported as “inactive”.
For `Cn1cc(-c2ccccc2)c(=O)c(-c2cccc(C(F)(F)F)c2)c1`, the outcome was “inactive”.
With `COP(=S)(OC)SCN1C(=O)c2ccccc2C1=O` the outcome was “inactive”.
With `C1=Cc2cccc3cccc1c23` the outcome was “inactive”.
For `N#CC(Br)(Br)C(N)=O`, the outcome was “inactive”.
